# INS-1E GSIS act – primary screen for activators of insulin secretion dependent on glucose, INS-1E cells, GLuc reporter luminescence; INS-1E GLuc reporter insulin secretion, 2-3 h; activation, % at 16.6 µM; 370,000 compounds, 0.61% hits; AID 743287;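 active = lowest replicate activation of at least 40%, so every replicate reaches that level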;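 also: 0% = median of neutral control wells and 100% = median of IBMX positive control wells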
# AF4-AF9 inh – MLL-AF4/AF9 protein interaction inhibition; P42568; AlphaScreen, biotin-AF4 peptide binding to FLAG-AF9; inhibition, % at 10 µM; 350,000 compounds, 0.47% hits;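 active = every replicate reaching a set inhibition limit, whatever the replicate mean, cut at about 25% in these data; inconclusive = mean inhibition reaches that limit but some replicates miss it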;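 also: 0% = plate neutral control median and 100% = total signal loss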
# Env fusion inh – inhibitors of HIV Env-mediated cell fusion; HeLa-JRFL Env/CEM21 cell fusion, luciferase; inhibition, % at 12.3 µM; 360,000 compounds, 1.1% hits; AID 651610;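 active = mean replicate inhibition score of at least 50 and every replicate individually at or above 50; inconclusive = only one of the two criteria met; inactive = mean below 50 and not all replicates reaching 50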;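 also: 0% = plate neutral controls and 100% = maraviroc near 300 nM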
# NSD2 inh – NSD2 (human) methyltransferase inhibition; AID 743445; 310,000 compounds, 0.54% hits; NSD2 peptide methylation, AlphaScreen, 120 min; O96028; inhibition, % at 12.5 µM; in the data active = inhibition above about 50%
# PGC1a acetyl inh – PGC1a acetylation modulation, inhibitor mode; U2OS PGC1a acetylation, AlphaScreen anti-acetyl-lysine; with virally co-expressed GCN5 acetyltransferase; inhibition, % at 15.6 µM; 350,000 compounds, 0.17% hits; AID 651687;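 active = every replicate shows inhibition of at least 40%; inconclusive = mean inhibition at least 40% but some replicate below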;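 also: 0% = neutral control wells and 100% = positive control wells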
# Active calls of the source: *; ? = inconclusive; nt = no result given; [ ] = dose if it differs, or a comment. A selection: hits, their analogues and other compounds. The true share with any hit is near 2.1%.
SMILES,INS-1E GSIS act,AF4-AF9 inh,Env fusion inh,NSD2 inh,PGC1a acetyl inh
COc1ccc(CC(=O)OCC(=O)Nc2cccc(C(C)=O)c2)cc1OC,59.2*,7.0,nt,1.8,3.4
Nc1[nH]c(C(=O)c2ccccc2)c(-c2ccc(Br)cc2)c1C(=O)c1ccccc1,-4.3,nt,-12.6,nt,nt
CC(C)C[C@H]1CNC(=S)N1CC1CCCN1C[C@H](Cc1ccc(O)cc1)N1C[C@H](Cc2ccccc2)N(CC2CCCCCC2)C1=S (stereo not given in full),8.6,0.4,58.2*,nt,-12.4
CC(C)c1ccc(S(=O)(=O)N2CCC(C(=O)NCc3ccco3)CC2)cc1,-0.8,-7.0,56.1*,0.5,2.7
Cc1nnc(SC(C)C(=O)N2CCc3ccccc32)s1 (stereo not given),nt,nt,nt,0.6,5.8
CCOC(=O)Cn1c(=NC(=O)C2COc3ccccc3O2)sc2cc(S(N)(=O)=O)ccc21 (stereo not given),-10.0,1.9,-1.3,-4.8,-28.4
Cc1cc(C(=O)N2CCCC(C(=O)c3ccc(Cl)cc3C)C2)no1 (stereo not given),-36.1,0.5,61.0*,-5.0,-7.1
O=C(Nc1cc(Cl)ccc1-n1cncn1)c1cc(F)cc(F)c1,26.8,0.0,nt,0.3,nt
COc1ccc(OC)c(CN2CCN(C(=O)c3ccc(C)c(S(=O)(=O)Nc4ccccc4OC)c3)CC2)c1,-6.5,32.7*,nt,6.4,0.1
Cc1ccc(C(C(=O)NC2CCCCC2)N(C(=O)Cc2c[nH]c3ccccc23)c2ccccc2)o1 (stereo not given),nt,nt,111.6*,0.3,-19.4
COc1ccc(CN2CCN(Cc3cccc4nonc34)CC2CCO)c(C)c1C (stereo not given),-4.0,5.5,-1.4,1.4,nt
COc1cccc(NC(=O)c2cc([N+](=O)[O-])ccc2NCc2cccnc2)c1,-3.9,nt,nt,3.5,nt
O=C(Nc1cccnc1)c1ccc(CN2CCc3ccccc3C2)cc1,nt,nt,53.9*,-2.8,19.8
COc1ccc2[nH]c3c(N4CCN(Cc5ccc6c(c5)OCO6)CC4)ncnc3c2c1,nt,nt,nt,-2.2,-27.1
CCc1cc2c(=O)c(-c3nc4ccccc4n3C)c(C(C)C)oc2c(CN2CCN(C)CC2)c1O,nt,nt,56.6*,21.5,-1.4
S=C(Nc1ccc(OCc2ccccc2)cc1)Nc1cccc(Cl)c1Cl,5.1,nt,-8.0,1.1,nt
CCCCNC(=O)c1ccc2c(c1)N(CC)C(=O)c1ccccc1S2(=O)=O,-24.4,-9.1,-94.2,nt,-4.4
CCOC(=O)c1c(NC(=O)c2ccccc2N(C)S(=O)(=O)c2ccccc2)sc2c1CCCC2,1.6,1.2,23.5,-0.9,nt
O=C(C1CC1)N1CCC(Oc2cccc(C(=O)N3CCCCC3CCO)c2)CC1 (stereo not given),-5.5,-5.2,-2.9,-2.6,6.0
COCc1[nH]nc2c1C(c1ccc(F)cc1)N(Cc1ccccc1)C2=O (stereo not given),15.7,-9.7,77.3*,nt,nt
CC1(C)Cc2c(cnn2-c2ccccc2)C(NC(=O)CCN2CCCC2=O)C1 (stereo not given),40.6*,-0.9,2.2,0.0,nt
CC(=O)Nc1sc(C)c(C)c1C(=O)OCC(=O)Nc1cc(S(C)(=O)=O)ccc1Cl,55.7*,-4.3,13.2,6.0,-9.1
COc1cc(NC2c3ccccc3C(=O)N2Cc2ccccc2Cl)cc(OC)c1 (stereo not given),2.5,-8.7,64.5*,8.2,-20.3
CCn1c(CNc2ccc(Cl)cc2)nnc1SCc1ccccc1,nt,nt,-13.2,1.7,-3.1
CCN(CC)S(=O)(=O)c1cc(NC(=O)C(=O)c2c(-c3ccccc3)cc3ccccn23)ccc1C,nt,nt,77.3*,0.9,-26.1
SMILES,INS-1E GSIS act,AF4-AF9 inh,Env fusion inh,NSD2 inh,PGC1a acetyl inh
COc1ccc(-c2nc(-c3ccccn3)ncc2S(C)(=O)=O)cc1,9.9,0.6,-3.2,-2.8,nt
CCOC(=O)N(C)c1c(CC)nc2c(OCc3ccc(C(F)(F)F)cc3)cccn12,8.6,1.7,25.7,0.4,3.8
COc1ccc(-c2cc(C(=O)O)c(C)o2)cc1OC,nt,nt,-41.6,21.3,9.4
CCOC(=O)[C@@H]1[C@H]2COc3ccc(Br)cc3[C@@H]2N2C(=O)N(c3ccc(F)cc3)C(=O)[C@@]12C,-12.9,nt,99.9*,nt,-4.8
COc1ccc(NC(=O)Nc2ccc3c(c2)N(C)C(=O)CS3)cc1Cl,nt,nt,75.8*,-4.1,22.2
Cc1cc(C)cc(NC(=O)c2ccc(CN3CCc4ccccc4C3)cc2)c1,-15.5,0.8,10.4,-1.6,nt
NC(=O)c1ccsc1NC(=O)CSc1n[nH]c(N)n1,nt,1.3,5.0,-7.1,5.5
O=C(C[C@H]1CC[C@H](NC(=O)c2cccnc2)[C@@H](CO)O1)NCc1ccncn1,1.2,-2.7,8.7[16.7 µM],nt,0.8
COCc1ccc(C(=O)NC2CCSc3ccccc32)cc1 (stereo not given),75.8*,0.8,-5.8,0.8,29.9
COc1ccc(-c2cc(=O)oc3c(C)c(O)ccc23)cc1,13.7,0.1,71.5*,-0.5,0.7
Cc1cccc(S(=O)(=O)NC(=O)C2(C)CCN2C(=O)Cc2ccc(Cl)cc2Cl)c1 (stereo not given),-2.5,-3.4,-3.9,-1.8,12.0
COC(=O)C1=C(O)C2(C(=O)O)CC(C(=O)OC)=C(O)C(C(=O)O)(C1)C2,-18.6,1.6,-15.0,0.2,nt
O=C(Cc1cccs1)Nc1nnc(Cc2ccccc2)s1,-4.5,nt,nt,0.4,-7.1
COc1cc(/C=N/N2CCN(c3ccc(Cl)cc3)CC2)cc(OC)c1OC(C)=O,4.0,0.0,27.1,-2.6,nt
CN(C)c1ccc(CC(=O)N2CCCCC2c2cc(C(=O)Nc3ccccc3Cl)no2)cc1 (stereo not given),45.3*,14.8,10.7,nt,-5.3
Cc1ccc(S(=O)(=O)N2C[C@H]3[C@H]4C(=O)N(Cc5ccccc5)C(=O)[C@H]4CC(=O)[C@H]3[C@@H]2c2ccccc2F)cc1,-8.3,-2.0,?,nt,-15.7
COC(=O)c1ccc(C)c(-n2c(=O)n(Cc3ccccc3)c(=O)c3[nH]cnc32)c1,44.4*,-2.7,7.3,-0.5,-0.4
CN1C=C/C(=C\c2cc[n+](C)c3ccccc23)c2ccccc21,3.5,55.6*,45.5,nt,nt
COc1ccc(S(=O)(=O)NCCC(=O)NCc2ccc(F)cc2)cc1,1.8,nt,4.3,6.0,80.1*
COc1ccc(CN(C)C[C@H]2Oc3ccc(N(C)C)cc3CC(=O)N([C@H](C)CO)C[C@H]2C)cc1,14.3,0.3,nt,nt,-15.6
COc1cc(C)c(C)cc1S(=O)(=O)N1CCCCC1c1cccnc1 (stereo not given),57.1*,nt,nt,-0.3,5.8
C=CCNC(=O)CSc1nnc(-c2ccncc2)n1CCc1ccccc1,nt,nt,-12.0,-1.5,-2.2
CS(=O)(=O)N(CCc1ccccc1)CC(=O)NCc1cccnc1,24.2,nt,nt,22.0,-9.5
COc1cc(CSc2nnnn2-c2ccc(C)cc2)cc(OC)c1OC,nt,nt,95.2*,-2.6,-8.1
CCOC(=O)/C=c1\sc2n(c1=O)CCN=2,47.6*,nt,-26.6,1.5,5.1

# Screening results as filed in PubChem.
